TDP1 cell CPT = growth inhibition of DT40 Tdp1-/-;hTDP1 cells with camptothecin (screen for TDP1 inhibitors); chicken DT40 Tdp1-/-;hTDP1 cells + 20 nM CPT, ATP luminescence, 48 h; AID 686979; 420,000 compounds, 12% hits; Potency, µM (series often up to 46.2 µM), without a hit: top-dose activity change, negative = growth inhibition, usual class: inhibitors; note: nearly all actives have a fitted effect of over 55% in size
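Chicken DT40 Tdp1-/- cells complemented with human TDP1, 400 cells/well, exposed to compounds plus 20 nM camptothecin for at least 48 h at 37 C; viability read as ATP content by CellTiter-Glo luminescence.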
KB-3-1 cytotox = KB-3-1 parental cell cytotoxicity. 400,000 compounds, 1.4% hits. KB-3-1 viability, CellTiter-Glo ATP luminescence, 72 h. Potency, µM (top dose mostly 46.1 µM), usual class: cytotoxic; note: nearly all actives have a fitted effect of over 60% in size
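Parental KB-3-1 adenocarcinoma cells in phenol-red-free DMEM with 10% FBS were pin-treated with compounds at several concentrations, incubated 72 h at 37 °C, and viability read by CellTiter-Glo luminescence; concentration-effect curves were fitted after normalization.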
HT1080 IDH1KD tx = toxicity to HT-1080 IDH1 knockdown cells (counter line); HT-1080 IDH1 knockdown viability, ATP luminescence, 48 h; Potency, µM (series often up to 46.1 µM), for the others: at the highest dose activity, negative = toxicity, hits mostly cytotoxic; 360,000 compounds, 2% hits; AID 686971;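 note: 0% = DMSO wells and -100% = cell-free medium wells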
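% activity derives from luminescence (CellTiter-Glo), normalised to DMSO and no-cell wells. HT-1080-IDH1KD cells, 750/well, had 48 h compound exposure at 37 °C.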
HT1080NT lethal = kills 2HG-producing HT-1080-NT fibrosarcoma cells | Potency, µM (top dose mostly 46.1 µM), for inactives: top-dose activity, negative = less viability, hits mostly cytotoxic | AID 686970 | 360,000 compounds, 1.6% hits | HT-1080-NT fibrosarcoma viability, CellTiter-Glo ATP luminescence, 48 h;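 note: NT is the 2HG producing partner of a matched IDH1 knockdown line; 0% = DMSO-treated cells and -100% = media-only wells without cells; nearly all actives have a fitted effect of over 55% in size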
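Toxicity toward the 2HG-producing NT line was scored as %Activity, normalised to DMSO and no-cell wells, from CellTiter-Glo luminescence after 48 hours' treatment.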
TDP1 cell noCPT = qHTS for Inhibitors of human tyrosyl-DNA phosphodiesterase 1 (TDP1): qHTS in cells in absence of CPT. DT40 Tdp1-/- hTDP1 cells, no CPT, ATP luminescence, 48 h. Potency, µM (highest dose often 46.2 µM), inactives show at the highest dose activity change, negative = growth inhibition, actives largely listed as inhibitors. 420,000 compounds, 15% hits; note: nearly all actives have a fitted effect of over 55% in size
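Growth of hTDP1-complemented DT40 Tdp1-knockout cells is measured by ATP luminescence after at least 48 hr compound exposure at 37 °C, with DMSO substituting for the 20 nM CPT used in the parallel screen.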
KB-V1 MDR tox = kills drug-selected multidrug resistant KB-V1 cells. KB-V1 MDR cells viability, CellTiter-Glo, 72 h. Potency, µM (series often up to 46.1 µM), usual class: cytotoxic. 400,000 compounds, 3.4% hits. AID 1347076; note: nearly all actives have a fitted effect of over 60% in size
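Cytotoxicity toward P-gp-expressing KB-V1 cells was determined as loss of CellTiter-Glo luminescence after 72 h at 37 degrees C. Compounds were tested in quantitative HTS format across a concentration range, with curves fitted to normalized data.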
* = called active by the depositor. Shown are actives, neighbours in structure and some others; about 19% of the full set was active somewhere. Calls come from the whole dose curve; as a rule, active = well fitted curve in the direction sought with a large enough effect; inconclusive = small, poorly fitted or top-dose-only effect, or another doubt; inactive = no such curve, though single readings can be large; an effect the other way counts as inactive or inconclusive. Unless noted, % is set by controls: 0 for no effect and ±100 for the full control effect; potency is the fitted concentration of half-maximal effect.

For O=C(N1CCN(c2cccc(Cl)c2)CC1)C1(c2cccs2)CCOCC1 the results were TDP1 cell CPT 23.1µM*, KB-3-1 cytotox inconclusive, HT1080 IDH1KD tx -0.3%, HT1080NT lethal 1.7%, TDP1 cell noCPT 20.6µM* and KB-V1 MDR tox 4.61µM*.
Screening COc1ccc(/C(C)=N/NC(=O)c2ccc(CSc3cccc4cccnc34)cc2)cc1OC returned TDP1 cell CPT inconclusive, KB-3-1 cytotox inconclusive, HT1080 IDH1KD tx -30.0%, HT1080NT lethal 0.4%, TDP1 cell noCPT 15.8µM* and KB-V1 MDR tox inconclusive.
Screening COc1ccc(CN2C(=O)C(CC(=O)NCc3cccs3)CC(C(=O)N(C(C)C)C(C)C)=C2C)cc1 (centres undefined) returned TDP1 cell CPT inconclusive, KB-3-1 cytotox inactive, HT1080 IDH1KD tx 3.4%, HT1080NT lethal 13.5%, TDP1 cell noCPT inconclusive and KB-V1 MDR tox inactive.
`C[C@]12c3[nH]c4cc(-c5ccco5)ccc4c3CCN1C(=O)[C@@H](CC(=O)NCC13CC4CC(CC(C4)C1)C3)C[C@@H]2C(=O)N1CCOCC1` gave TDP1 cell CPT inconclusive, KB-3-1 cytotox inconclusive, HT1080 IDH1KD tx 18.4µM*, HT1080NT lethal inconclusive, TDP1 cell noCPT inconclusive and KB-V1 MDR tox 23.1µM*.
`Cc1cccc(CSCCNC(=O)CN(c2ccccc2)S(=O)(=O)N(C)C)c1` gave TDP1 cell CPT inconclusive and TDP1 cell noCPT 20.6µM*.
`COc1cccc(-c2cc(C(=O)NCCc3ccc(OC)c(OC)c3)no2)c1` gave TDP1 cell CPT 4.5%, KB-3-1 cytotox inactive, TDP1 cell noCPT 1.7% and KB-V1 MDR tox inactive.
For Cc1nc(NC(=O)c2ccco2)sc1-c1csc(Nc2ccc(Cl)cc2Cl)n1 the results were TDP1 cell CPT 23.1µM*, KB-3-1 cytotox inactive, HT1080 IDH1KD tx inconclusive, HT1080NT lethal inconclusive, TDP1 cell noCPT 14.6µM* and KB-V1 MDR tox inconclusive.
For NNC(=O)c1nnsc1-c1csnn1 the results were TDP1 cell CPT -23.0%, KB-3-1 cytotox inactive, HT1080 IDH1KD tx 9.6%, HT1080NT lethal -0.2%, TDP1 cell noCPT -3.8% and KB-V1 MDR tox inactive.
`Cc1ccc(-c2csc3ncnc(Sc4nnnn4C4CC4)c23)cc1` gave TDP1 cell CPT 10µM*, KB-3-1 cytotox inconclusive, TDP1 cell noCPT 11.2µM* and KB-V1 MDR tox inactive.
COc1ccc([C@H]2CC(=O)C=C(c3cccc(OC)c3OC)C2)cc1OC was read as TDP1 cell CPT inconclusive, KB-3-1 cytotox inactive, HT1080 IDH1KD tx -9.1%, HT1080NT lethal -0.3%, TDP1 cell noCPT 23.1µM* and KB-V1 MDR tox inactive.
For O=C(Nc1cccc(-c2nc3ccccc3o2)c1)c1ccc(-c2ccc(Br)cc2)o1 the results were TDP1 cell CPT inconclusive, KB-3-1 cytotox inactive, TDP1 cell noCPT 10.3µM* and KB-V1 MDR tox inactive.
`CCOc1ccc(-n2c(SCC(=O)Nc3cc(C)ccc3C)nc3c([nH]c4ccccc43)c2=O)cc1` gave TDP1 cell CPT 13µM*, KB-3-1 cytotox inactive, TDP1 cell noCPT 16.4µM* and KB-V1 MDR tox inactive.
`OCCC1CN(Cc2nc(-c3ccccc3)cs2)CCN1CCc1ccccc1` (centres undefined) gave TDP1 cell CPT inconclusive, KB-3-1 cytotox inconclusive, HT1080 IDH1KD tx -0.9%, HT1080NT lethal -12.5%, TDP1 cell noCPT 20.6µM* and KB-V1 MDR tox inactive.
Screening COc1ccc(Cl)cc1NC(=O)CSc1nnc2[nH]c(=O)cc(C)n12 returned TDP1 cell CPT 19.1% and TDP1 cell noCPT -5.9%.
Screening COc1ccc(C2c3cc(OC)c(OC)cc3CC(=O)N2c2cccc(C#N)c2)cc1 (centres undefined) returned TDP1 cell CPT inconclusive, KB-3-1 cytotox inactive, TDP1 cell noCPT inconclusive and KB-V1 MDR tox inactive.
Screening COc1ccc(C(=O)CC(Nc2ccc([N+](=O)[O-])cc2)c2ccc(OC)cc2)cc1 (centres undefined) returned TDP1 cell CPT inconclusive, KB-3-1 cytotox inactive, HT1080 IDH1KD tx inconclusive, HT1080NT lethal -8.9%, TDP1 cell noCPT 18.4µM* and KB-V1 MDR tox 10.3µM*.
`CCOC(=O)CSc1nc2sc(C)c(C)c2c(=O)n1C` gave TDP1 cell CPT inconclusive, KB-3-1 cytotox inactive, HT1080 IDH1KD tx 7.8%, HT1080NT lethal 4.9%, TDP1 cell noCPT -24.3% and KB-V1 MDR tox inconclusive.
For COc1cccc(C(NC(C)=O)c2nc(-c3ccccc3C)cs2)c1 (centres undefined) the results were TDP1 cell CPT -9.8%, KB-3-1 cytotox inactive, HT1080 IDH1KD tx 5.7%, HT1080NT lethal -3.1%, TDP1 cell noCPT inconclusive and KB-V1 MDR tox inactive.
For COc1cccc(-c2cncnc2NCCc2c[nH]c3ccc(OC)cc23)c1 the results were TDP1 cell CPT 23.1µM* and TDP1 cell noCPT 20.6µM*.
For COc1ccc(C2c3ccc(O)cc3Oc3ncn(Cc4ccco4)c(=N)c32)cc1OC (centres undefined) the results were TDP1 cell CPT inconclusive, KB-3-1 cytotox inactive, HT1080 IDH1KD tx inconclusive, HT1080NT lethal inconclusive, TDP1 cell noCPT inconclusive and KB-V1 MDR tox inactive.
Screening Cc1cc(C)nc(-n2nc(C)c3c2N(Cc2ccccc2F)C(=O)CC3c2ccc(Cl)cc2)n1 (centres undefined) returned TDP1 cell CPT 23.1µM*, KB-3-1 cytotox inactive, TDP1 cell noCPT 23.1µM* and KB-V1 MDR tox inactive.

Screens from PubChem.
